# In the library only some 11% were active in any assay of this set; here they are far more common.
# VDR inhibitor = blocks the human vitamin D receptor; VDR-SRC2-3 peptide fluorescence polarization, 2 h; Potency, µM, hits mostly inhibitors; 400,000 compounds, 0.93% hits; P11473
#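 After 23 nl compound addition and a short centrifugation, plates sat for 2 hours at ambient temperature; polarization of fluorescence then indicated loss of VDR binding to peptide SRC2-3.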
# G9a block = G9a (human) methyltransferase inhibition | Q96KQ7 | G9a H3K9 monomethylation, AlphaScreen, 2 h | Potency, µM (doses to about 102 µM), actives largely listed as inhibitors | 350,000 compounds, 8.8% hits; further: nearly all actives have a fitted effect of over 75% in size
#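 Signal arises when biotinylated H3K9 peptide, once monomethylated, bridges streptavidin donor and antibody-captured acceptor beads. Enzyme at 20 nM was preincubated 15 min with test compounds; peptide 500 nM and SAM 20 uM then reacted for 2 h.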
# BAZ2B block = inhibitors of human BAZ2B bromodomain; Potency, µM (doses to about 114 µM), most hits filed as inhibitors; 360,000 compounds, 4.4% hits; AlphaScreen BAZ2B-H3K14Ac peptide displacement; Q9UIF8; AID 504333; further: nearly all actives have a fitted effect of over 60% in size
#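 BAZ2B 50 nM plus b-H3(5-23)K14Ac 50 nM, PBS pH 7.4/0.01% Tween-20, 30 min RT; compound added (max 110 uM), 30 min RT; streptavidin donor/Ni-chelate acceptor beads 10 ug/mL final, 20 min dark; AlphaScreen read.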
# JMJD2A Tudor inh = inhibitors of human JMJD2A Tudor domain | O75164 | AlphaScreen JMJD2A-Tudor / H3K4me3 peptide binding | Potency, µM (series often up to 114 µM), actives largely listed as inhibitors | 390,000 compounds, 4.4% hits | AID 504339; further: nearly all actives have a fitted effect of over 50% in size
# Target sequence (O75164 whole entry, looked up, the tested form may be a part): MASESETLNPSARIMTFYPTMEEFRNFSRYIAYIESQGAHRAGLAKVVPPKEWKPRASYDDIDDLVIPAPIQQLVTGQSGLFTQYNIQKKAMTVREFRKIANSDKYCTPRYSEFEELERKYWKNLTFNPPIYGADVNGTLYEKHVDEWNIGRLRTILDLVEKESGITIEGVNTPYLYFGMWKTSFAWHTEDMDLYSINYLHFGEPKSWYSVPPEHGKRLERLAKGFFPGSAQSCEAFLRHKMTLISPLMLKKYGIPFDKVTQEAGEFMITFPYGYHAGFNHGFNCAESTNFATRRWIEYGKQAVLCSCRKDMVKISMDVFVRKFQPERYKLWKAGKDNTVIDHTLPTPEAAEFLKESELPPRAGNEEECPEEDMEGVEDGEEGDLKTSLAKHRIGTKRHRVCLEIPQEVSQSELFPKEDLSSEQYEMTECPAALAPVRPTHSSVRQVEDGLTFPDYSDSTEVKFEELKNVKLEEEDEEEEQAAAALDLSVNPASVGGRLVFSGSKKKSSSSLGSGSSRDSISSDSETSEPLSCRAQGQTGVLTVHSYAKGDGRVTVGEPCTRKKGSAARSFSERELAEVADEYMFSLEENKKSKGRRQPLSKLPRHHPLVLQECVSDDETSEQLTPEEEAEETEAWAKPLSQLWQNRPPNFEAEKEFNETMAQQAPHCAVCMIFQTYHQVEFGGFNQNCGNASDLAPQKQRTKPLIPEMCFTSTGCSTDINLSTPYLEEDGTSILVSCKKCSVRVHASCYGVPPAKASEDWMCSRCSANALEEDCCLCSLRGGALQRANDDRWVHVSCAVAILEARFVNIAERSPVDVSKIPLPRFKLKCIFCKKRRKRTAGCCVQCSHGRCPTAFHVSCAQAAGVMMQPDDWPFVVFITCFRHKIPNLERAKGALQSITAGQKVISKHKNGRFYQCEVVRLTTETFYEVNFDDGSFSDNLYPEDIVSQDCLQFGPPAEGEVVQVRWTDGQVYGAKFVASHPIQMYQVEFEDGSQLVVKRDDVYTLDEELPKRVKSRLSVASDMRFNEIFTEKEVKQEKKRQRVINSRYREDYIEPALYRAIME
# PLK1 PBD inh = inhibitors of human PLK1 polo-box domain binding | P53350 | Plk1 PBD binding of FITC phosphopeptide, fluorescence polarization | Potency, µM, hits mostly inhibitors | 360,000 compounds, 2.8% hits | AID 720504; further: series mostly up to about 57 µM; nearly all actives have a fitted effect of over 65% in size
# HP1b binding inh = inhibitors of HP1-beta chromodomain binding to methylated histone tails; P83916; AlphaScreen HP1-beta / biotin-H3K9me3 peptide binding; Potency, µM (highest dose often 114 µM), most hits filed as inhibitors; 390,000 compounds, 0.56% hits; AID 540317; further: nearly all actives have a fitted effect of over 70% in size
#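 AlphaScreen: HP1-beta (50 nM) preformed 30 min with biotin-H3(1-18)K9me3 peptide (50 nM) in PBS pH 7.4, 0.01% Tween-20. Compound added for 30 min at RT, then streptavidin donor/nickel chelate acceptor beads (10 ug/mL) for 30 min.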
# A number is an active result; 0 = inactive; ? = inconclusive; - = not tested or not shown; [ ] = another dose, or the depositor's remark. The call rests on the fitted dose curve; in most records, active means well fitted curve in the direction sought with a large enough effect; inconclusive means small, poorly fitted or top-dose-only effect, or another doubt; inactive means no such curve, though single readings can be large; an effect the other way counts as inactive or inconclusive.
SMILES,VDR inhibitor,G9a block,BAZ2B block,JMJD2A Tudor inh,PLK1 PBD inh,HP1b binding inh
COc1cc(OC)c(OC)cc1/C=C1/C(=O)N=C(N)N1C,?,0,0,0,21.2µM,0
Cc1ccc(-n2c(Cc3ccccc3)nnc2SCc2nc(-c3cccs3)no2)cc1C,0,0,0,0,-,0
CCCc1sc(N/N=C/c2ccccn2)nc1-c1ccc(F)cc1,0,0,?,44.7µM,0,0
O=C(CSc1cn(Cc2ccccc2)c2ccccc12)NCc1ccc(F)cc1,0,0,0,0,0,0
Cc1cn([C@H]2C[C@H](O)[C@@H](CCC(=O)NCc3cccc4ccccc34)O2)c(=O)[nH]c1=O,-,-,-,-,0,-
COC(=O)c1cc(OC)c(OC)cc1NC(=S)Nc1cccc(C(C)=O)c1,0,10µM,0,22µM,0,0
CC1(C)CC(=O)C(N=Nc2cccnc2)=C(O)C1,0,?,0,35.5µM,0,0
COC(=O)C1=CN(c2ccc(N3CCOCC3)cc2)C(N)=C(C#N)C1c1ccc(-c2ccccc2)cc1 (configuration not stated),-,-,-,-,0,-
CCOC(=O)c1c(-c2ccc(C)cc2)csc1NC(=O)CCN1CCOCC1,0,10µM,31.6µM,6.31µM,0,?
O=C(NC1CCCCC1)C(=S)N1CCOCC1,0,?,0,0,24µM,0
Cc1cc(OC(C)C(=O)Nc2c(C(=O)c3ccc(F)cc3)oc3ccccc23)ccc1Cl (configuration not stated),0,0,0,0,-,0
COc1cc(/C=C/C(=O)c2ccc(C)cc2)ccc1OCC#N,50.1µM,?,0,0,0,0
N#Cc1c(C(F)(F)F)cc(=O)n2c1[nH]c1ccccc12,0,0,0,0,21µM,0
COc1ccccc1NC(=O)CCn1nc(-c2ccccc2)c2ccccc2c1=O,56µM,0,0,0,-,0
COc1ccc(C(=O)NCCn2cc(SCC(=O)NCC3CCCO3)c3ccccc32)cc1 (configuration not stated),0,-,0,0,0,0
CCOC(=O)C1CCCN(Cc2cccc(Oc3ccccc3)c2)C1 (configuration not stated),0,79.4µM,?,3.16µM,0,?
CN1C(=O)C(CC(=O)NC2CCCCC2)SC1=Nc1ccccc1 (configuration not stated),0,0,0,?,30µM,0
O=C1c2ccccc2C(=O)C1(c1ccccc1)N1CCN(c2cccc(Cl)c2)CC1,0,6.31µM,?,?,-,0
O=C(/C=C/c1ccccc1)CC(O)(c1ccccc1)C(F)(F)F (configuration not stated),0,0,0,0,?,0
Cc1c(Br)c([N+](=O)[O-])nn1CCCC(=O)Nc1sc2c(c1C#N)CCC2,?,?,?,50µM,5.3µM,?
O=C(Nc1ccccc1)/C(=C\c1ccccc1)NC(=O)c1ccco1,0,-,0,0,0,0
O=C(c1ccc(F)cc1)C1CCN(CCn2c(=S)[nH]c3ccccc3c2=O)CC1,0,?,?,-,-,-
O=C(c1ccccc1SCc1ccccc1)N1CCCCCC1,0,0,0,0,0,0
CCCc1cc(=O)[nH]c(SCC(=O)Nc2sc(C(N)=O)c(C)c2C(=O)OCCOC)n1,0,0[12.7 µM],0,0,0,0
Cc1ccc2sc(-c3ccc(NC(=O)CCN4C(=O)c5ccccc5C4=O)cc3)nc2c1,-,0,0,-,-,-
Cn1c(=O)n(C)c2cc(NS(=O)(=O)c3ccc(C(C)(C)C)cc3)c(NCc3ccccc3)cc21,0,14µM,40µM,22µM,-,?
S=c1[nH]cc(-c2ccccc2)n1-c1ccccc1,0,0.89µM,?,28µM,0,0

# High-throughput results (PubChem)
